± gives the standard deviation.
Tested on: MILI (PIWIL2) piRISC loaded with L1MC piRNA (26 nt)
Assay: pre-steady-state target cleavage rate (min^-1); guide: L1MC piRNA 5'p-UAACUAAAUACUAUGCAAGCUGUAGG; MIWI and MILI are mouse PIWI proteins and EfPiwi is from a freshwater sponge; tags in brackets are library labels; higher = faster piRNA-guided slicing of the target
Details: auxiliary factor: 500 nM mouse GTSF1
Protocol: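 Cleave-'n-Seq: a library of target RNAs (target site embedded in constant flanks, ACAGCATTCCGCGTTAGTGATATCCG... 5' flank; DNA-blocked outside the site) at 0.1 nM was incubated with 1 nM active mouse MILI or MIWI piRISC (synthetic 5'-monophosphorylated piRNA guide) with or without 500 nM mouse GTSF1 at 33 °C for 1 min to 16 h. Uncleaved targets were sequenced and normalised to non-target controls, and the pooled three trials were fitted to a burst-and-steady-state model to give the pre-steady-state cleavage rate (min^-1; k3 is constrained to at most 1e-4). Sequence is the target site only; target names encode pairing extent (gX:gY) and contiguous / 1-mismatch / 2-mismatch / bulge geometry. Fits with R² ≤ 0 are excluded.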

Going from UCCUCCUACAGCAACCAUAGUAUUUAGAAA to UCCUGGUACAGCUUGCAUAGUAUUUCAGUUA, the “pre-steady-state target cleavage rate” value rises from 0.0741 ± 0.02 to 0.21 ± 0.078.

First: UCCUCCUACAGCUUGCAUAGUAUUUAGUGUA
Second: UCCUGGAUGUCCUUGCAAACUAUUUAGUUA
The “pre-steady-state target cleavage rate” value of the first is higher: 0.158 ± 0.027 for the first, 0.00732 ± 0.0037 for the second.

UCCUGGAACAGCGUGCAUAGUAUUUAGUUA and UCCUGGUACAGCUAUGCAUAGUAUUUAGUUA are within error of each other in “pre-steady-state target cleavage rate” value: 0.282 ± 0.017 for the first, 0.259 ± 0.016 for the second.

First: UCCUGGAUGUCGAACCAUAGUAUUUAGUUU [g2:g15:cont:t1U]
Second: UCCUCCUACAGCUUGCAUAGUAUAUAGAUA
The “pre-steady-state target cleavage rate” value of the first is lower: 0.00385 ± 0.0021 for the first, 0.0715 ± 0.018 for the second.

Going from UCCUGGUAGAGCAUGCAUAGUAUUUAGUUA to UCCUGGAACACCUUGCAUAGUAUUUACAAA, the “pre-steady-state target cleavage rate” value falls from 0.196 ± 0.018 to 0.071 ± 0.02.

Compared with UCCUGCUACAGCUUCGAUAGUAUUUAGUUA, UCCUGGAUGAGCUUGCGUAGUAUUUAGUUA is lower in “pre-steady-state target cleavage rate” value: 0.253 ± 0.02 for the first, 0.119 ± 0.016 for the second.

Compared with UCCUCCUACAGCUUGGAUAGUAUUUAGUUA, UCCUGGAACAGCUACGAUAGUAUUUAGAAA is lower in “pre-steady-state target cleavage rate” value: 0.294 ± 0.017 for the first, 0.0308 ± 0.011 for the second.

Going from UCCUGGAUCAGCUUGGAUAGUUUUUAGUUA to UCCUGCUACAGCUUGCAUAGUAUUUAGUUUA, the “pre-steady-state target cleavage rate” value rises from 0.0521 ± 0.0089 to 0.308 ± 0.018.

First: UCCUGGAUCAGCUUGCAUAGUAUAAUGUAA
Second: UCCUGGAUGUCGUUGCAUAGUAUUUAGUUUA
The “pre-steady-state target cleavage rate” value of the first is lower: 0.0214 ± 0.0079 for the first, 0.178 ± 0.018 for the second.

First: UCCUGGAUGAGCUUGCAUACUAUUUACUUA
Second: UCCUGGUACAGCUUGACAUAGUAUUUAGUUA
The “pre-steady-state target cleavage rate” value of the first is lower: 0.00478 ± 0.0043 for the first, 0.231 ± 0.025 for the second.

UCCUGGAUCAGCUUGCAAAGUAUUUACUUA and UCCUGCUACAGCUUGCAUAGUAUUAUCAAA are within error of each other in “pre-steady-state target cleavage rate” value: 0.0828 ± 0.013 for the first, 0.0862 ± 0.026 for the second.

Going from UCCUGCUACAGCUUGCAAACUAUUUAGUUA to UCCUGGAUGUCGAUGCAUAGUAUUAUAGUUA, the “pre-steady-state target cleavage rate” value rises from 0.048 ± 0.012 to 0.123 ± 0.021.

Going from UCCUGGAUCAGCUUGCAUGUAUUUAGUUA to UCCUGCUACAGCUUGCAUAGUAUUUAGGUA, the “pre-steady-state target cleavage rate” value rises from 0.041 ± 0.0073 to 0.143 ± 0.034.

With UCCUGGAUGAGCUUGCAUAGUAUUAUGUUA the “pre-steady-state target cleavage rate” value was 0.172 ± 0.036.

Same assay, conditions: auxiliary factor: none (no GTSF1)

UCCUGGUACAGCUUGCAUAGUAUUUCAGUUA and UCCUGGAACAGCGUGCAUAGUAUUUAGUUA are within error of each other in “pre-steady-state target cleavage rate” value: 0.00397 ± 0.0039 for the first, 0.00797 ± 0.0029 for the second.

UCCUGGUACAGCUAUGCAUAGUAUUUAGUUA and UCCUGGUAGAGCAUGCAUAGUAUUUAGUUA are within error of each other in “pre-steady-state target cleavage rate” value: 0.0112 ± 0.0038 for the first, 0.0109 ± 0.0033 for the second.

UCCUGCUACAGCUUCGAUAGUAUUUAGUUA and UCCUGGAUGAGCUUGCGUAGUAUUUAGUUA are within error of each other in “pre-steady-state target cleavage rate” value: 0.00716 ± 0.002 for the first, 0.0108 ± 0.0025 for the second.

Going from UCCUCCUACAGCUUGGAUAGUAUUUAGUUA to UCCUGGAUCAGCUUGGAUAGUUUUUAGUUA, the “pre-steady-state target cleavage rate” value falls from 0.0109 ± 0.003 to 0.00364 ± 0.0024.

UCCUGCUACAGCUUGCAUAGUAUUUAGUUUA and UCCUGGAUGUCGUUGCAUAGUAUUUAGUUUA are within error of each other in “pre-steady-state target cleavage rate” value: 0.0118 ± 0.0032 for the first, 0.0103 ± 0.0039 for the second.

UCCUGGUACAGCUUGACAUAGUAUUUAGUUA and UCCUGGAUCAGCUUGCAAAGUAUUUACUUA are within error of each other in “pre-steady-state target cleavage rate” value: 0.00764 ± 0.0035 for the first, 0.00392 ± 0.0024 for the second.

With UCCUGGAUGUCGAUGCAUAGUAUUAUAGUUA the “pre-steady-state target cleavage rate” value was 0.00538 ± 0.0026.

From the supplement of paper PMC10338343
